From PubChem BioAssay
PG9 Ab binder = binds the HIV-1 gp120 antibody PG9; AID 624416; inhibition, % at 6.7 µM; TR-FRET gp120-PG9 antibody binding; hit rate 0.43% among 360,000; in the data active means inhibition above about 8.5%
NR1D1 modulator = modulates human Rev-erb alpha binding to DNA; activity, % at 10 µM; Rev-erbα–FITC-DNA binding, fluorescence polarization, 90 min; P20393; hit rate 0.79% among 370,000; AID 1259318;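 active means activity above about 14%, limit read from the data; passing the limit was not always enough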;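 further: 0% = DMSO wells with 35 nM protein and 100% = DMSO wells with 750 nM protein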
RAM inhibit = inhibitors of the yeast RAM network | S. cerevisiae dse1pr::URA3 reporter, 5-FOA growth OD615, 2 d; analog-sensitive cbk1-as2 kinase mutant strain | hit rate 1.8% among 190,000 | inhibition, % at 50 µM;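 active means inhibition above a set limit, 3 SD over mean compound inhibition, cut at about 8.4% in these data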;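 further: 0% = DMSO-only wells with no growth and 100% = 10 µM 1-NA-PP1 full growth; inhibition rescues growth on 5-FOA so higher OD means more RAM inhibition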
PGE2 EP2 inh = inhibitors of human EP2 prostaglandin E2 receptor | P43116 | C6 glioma cells expressing human EP2, cAMP TR-FRET; cells stimulated with saturating PGE2 | inhibition, % at 25 µM | hit rate 0.52% among 260,000 | AID 1422;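 active means percent inhibition above 40 after rounding to a whole number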;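 further: rat C6 glioma host cells with rolipram phosphodiesterase inhibitor present; the protocol text gives 20 µM as final concentration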
Target sequence (P43116 whole entry, looked up): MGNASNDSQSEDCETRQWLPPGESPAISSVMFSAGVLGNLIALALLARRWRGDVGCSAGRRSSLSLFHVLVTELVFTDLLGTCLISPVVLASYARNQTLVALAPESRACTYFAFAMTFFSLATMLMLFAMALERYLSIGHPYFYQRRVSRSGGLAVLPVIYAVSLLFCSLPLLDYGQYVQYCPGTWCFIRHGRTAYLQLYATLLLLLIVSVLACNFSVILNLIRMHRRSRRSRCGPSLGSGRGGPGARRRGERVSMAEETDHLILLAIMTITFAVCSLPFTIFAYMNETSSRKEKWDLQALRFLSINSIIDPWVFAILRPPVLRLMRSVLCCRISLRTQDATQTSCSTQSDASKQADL
EP2 modulator = EP2 receptor (human) modulation; P43116; EP2-expressing cells, cAMP HTRF FRET, PGE2 co-stimulation; induction, % at 25 µM; hit rate 0.83% among 260,000; AID 940;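 active means compounds whose cAMP rise, as percent of the full-agonist control response, exceeds 60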;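 further: rat C6 glioma line stably carrying human EP2 under a CMV promoter; the protocol text gives 20 µM as final concentration; 100% = response of wells given 1 µM PGE2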
SKN-1 block = inhibitors of C. elegans SKN-1 | C. elegans VP596 Pgst-4::GFP/RFP ratio, acrylamide-induced, 24 h | inhibition, % at 21.8 µM | hit rate 0.49% among 360,000 | AID 624304;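 active means interference check ratio from 0.5 to 1.5 plus GFP to RFP signal ratio inhibition reaching or exceeding a fixed threshold, cut at about 30% in these data, passing the limit was not always enough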
Rev-erbA confirm = confirmation of modulators of human Rev-erb alpha DNA binding; shares compounds with NR1D1 modulator; activation, % at 25 µM; Rev-erb alpha FITC-DNA binding, fluorescence polarization, 90 min; hit rate 61% among 3,000;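 active means activation at or above a set limit, or at least 3 SD above the negative control mean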;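 further: 0% = 35 nM protein with DMSO and 100% = 750 nM protein high control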
RORg counter = affects RORgamma DNA binding in a Rev-erb alpha counter-screen; shares compounds with NR1D1 modulator; purified RORgamma protein-FITC-DNA binding, fluorescence polarization; IC50, µM; hit rate 8% among 910;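 active means Compounds whose fitted half-maximal concentration for disrupting protein-DNA binding is below 10 micromolar; the record names Rev-erb in its text, so the target is in doubt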
* = called active by the depositor; nt = not tested or not shown; ! = not confirmed by another sample. This is a sample that favours compounds with a hit; in the whole collection about 2.9% have one here.

SMILES | PG9 Ab binder | NR1D1 modulator | RAM inhibit | PGE2 EP2 inh | EP2 modulator | SKN-1 block | Rev-erbA confirm | others
COc1cc(CN2CCN(C(=O)COc3ccc(C)cc3)CC2)cc(OC)c1OC | nt | nt | nt | 19.6 | 3.5 | nt | nt
CN1C(=O)C(=Cc2ccc(N3CCCCC3)o2)C(=O)N(C)C1=S | -3.9 | 40.4* | 1.8 | 14.2 | -4.4 | 34.1 | 47.2* | RORg counter=>40
CCn1nc(CC(=O)N(CCN(C)C)C2CCN(C)CC2)c2ccccc2c1=O | nt | nt | nt | -2.2 | -55.0 | nt | nt
COCCc1ncc(CN2C3CCC2CC(O)(c2cccc(F)c2)C3)cn1 (stereo not drawn) | nt | nt | nt | 5.3 | -28.0 | nt | nt
CCCCCCCCCCCCCCCC[n+]1ccccc1 | -0.7 | 24.7*! | nt | 68.7* | -43.5 | 17.8 | -3.5
CCN(CC)c1ccc(C=C2C(=O)N(C)C(=S)N(C)C2=O)o1 | -3.2 | 34.5* | 8.0 | 3.0 | -10.8 | 38.1* | 15.2
CN(CCN1CCCCC1)C(=O)Cc1csc(-c2ccccc2F)n1 | nt | nt | nt | 3.0 | -46.0 | nt | nt
CCCn1c(C)c(C(=O)c2cccc3ccccc23)c2ccccc21 | -3.2 | 8.3 | nt | nt | nt | -4.7 | nt
Cc1nc(-c2ccccc2)c(CC(=O)N(C)CCN(C)C)s1 | nt | nt | nt | 8.9 | -20.3 | nt | nt
O=c1[nH]c(CN2CCN3CCCCC3C2)nc2ccccc12 (stereo not drawn) | nt | nt | nt | 13.0 | -3.9 | nt | nt
CCC1(OC(=O)CN)C(=O)OCc2c1cc1n(c2=O)Cc2cc3ccccc3nc2-1 (stereo not drawn) | nt | nt | nt | 8.9 | 2.5 | 10.6 | nt
Nc1c2c(nc3ccccc13)CCN(Cc1ccccc1)C2 | -0.8 | 32.5* | nt | nt | nt | -16.6 | 33.8* | RORg counter=>40
Cn1ccnc1C1(O)CC2CCC(C1)N2CC(=O)Nc1ccc2c(c1)CCC2 (stereo not drawn) | nt | nt | nt | nt | -1.9 | nt | nt
CCC(C)C(=O)O[C@@H]1C[C@@]2(C)[C@H](c3ccoc3)OC(=O)CC23OC2(C)O[C@]14[C@]1(C)[C@@H](CC(=O)OC)C5(C)CC1(O)[C@](O)(C5OC(=O)C1(C)OC1C)[C@@H](OC(C)=O)[C@]34O2 (stereo partly drawn) | nt | nt | nt | 9.9 | 4.4 | nt | nt
Cc1c(C(=O)c2cccc3ccccc23)c2cccc3c2n1[C@H](CN1CCOCC1)CO3 | -3.1 | 26.8* | nt | 18.6 | -1.7 | 1.6 | 15.7*
CCN(CC)c1ccc(/C=C2\C(=O)NC(=S)N(C)C2=O)o1 | -10.3 | 57.0* | nt | 2.0 | -1.6 | 33.5 | 62.4* | RORg counter=>40
O=C(O)c1ccccc1-c1c2cc(Br)c(=O)cc-2oc2[c]([Hg])c(O)c(Br)cc12 | nt | 117.8* | nt | 37.0 | -41.8 | nt | 79.5*
CCCOc1c(CN2C3CCC2CC(O)(c2ccccc2F)C3)cccc1OC (stereo not drawn) | nt | nt | nt | 5.3 | -29.5 | nt | nt
CC(C)CC(C)N (stereo not drawn) | -0.8 | 18.9* | nt | nt | nt | -10.3 | -2.6
Cc1ccc2scc(CC(=O)N(C)CCN(C)C)c2c1 | nt | nt | nt | 5.3 | -71.2 | nt | nt
Cc1nc(CC(=O)N(CCN(C)C)Cc2ccc(F)cc2)cs1 | nt | nt | nt | 7.0 | 14.1 | nt | nt
O=C1NC(=O)C(=Cc2ccc(N3CCOCC3)o2)C(=O)N1 | -5.8 | 29.7* | 3.0 | 6.8 | 31.9 | 20.6 | 28.3*
Cc1cc(C)cc(N2C(=O)/C(=C\c3ccc(N4CCN(C)CC4)o3)C(=O)NC2=S)c1 | -6.1 | 17.1* | nt | 4.0 | 1.1 | 25.9 | 11.3
Nc1ccc(NC2=NCCCS2)cc1 | nt | nt | nt | 5.1 | -6.6 | nt | nt
CCOc1ccc(N=Cc2c(O)n(Cc3ccccc3)c(=S)[nH]c2=O)cc1 | 1.5 | 41.2* | nt | 10.1 | 21.2 | 8.4 | 9.6
CCCc1nc2ccccc2c(=O)n1-c1cccc(OC)c1 | -1.7 | -3.8 | 2.0 | 5.7 | 5.1 | 10.7 | nt
O=c1[nH]c(=O)n(Cc2ccc(F)cc2)c(O)c1C=Nc1ccc(Cl)cc1 | 1.3 | 125.0* | 6.0 | 5.0 | -4.7 | -4.6 | 9.5
CCSC1=NN1c1nc(N)nc(C)c1CC | nt | nt | nt | 8.2 | 1.5 | nt | nt
